Our source for the outcome and AC50 values is PubChem BioAssay (EPA / NIEHS).

Activity calls are given as the source filed them. Rule for the calls: active = hit-call score of the fitted dose curve at least 0.9, where 1 is the maximum; inactive = score below 0.9.

A short description of the assay: APR_HepG2_p53Act_24hr: Apredica 24-hour HepG2 Assay for p53 Activation (AID 2282913). As to conditions: high-content imaging, actives raise or lower the signal. The protocol:
APR_HepG2_24hr is a cell-based, multiplexed-readout assay that uses HepG2, a human liver cell line, with measurements taken at 24 hours after chemical dosing in a 384-well plate.APR_HepG2_p53Act_24hr is one of 10 assay component(s) measured or calculated from the APR_HepG2_24hr assay. It is designed to make measurements of dna content, a form of viability reporter, as detected with fluorescence intensity signals by HCS Fluorescent Imaging technology.Data from the assay component APR_HepG2_p53Act_24hr was analyzed into 1 assay endpoint. This assay endpoint, APR_HepG2_p53Act_24hr, was analyzed with bidirectional fitting relative to DMSO as the negative control and baseline of activity. Using a type of viability reporter, measures of protein for gain or loss-of-signal activity can be used to understand the signaling at the pathway-level as they relate to the gene TP53. Furthermore, this assay endpoint can be referred to as a primary readout, because this assay has produced multiple assay endpoints where this one serves a signaling function. To generalize the intended target to other relatable targets, this assay endpoint is annotated to the dna binding intended target family, where the subfamily is tumor suppressor.
Cells were treated with dimethyl sulfoxide (DMSO) as a solvent control at a final concentration of 0.5% v/v or with compounds in DMSO with a resulting final DMSO concentration of 0.5% v/v. Compound treatment was done at concentrations of 0.39, 0.78, 1.56, 3.12, 6.24, 12.5, 25, 50, 100, and 200 uM in duplicate on each plate. Cells were treated with compounds for 1, 24, or 72 hr. Carbonyl […] m-chloro-phenylhydrazone (CCCP) and taxol were used as positive controls for mitochondrial function and cytoskeletal stability, respectively; DMSO served as the negative control for this experiment. Cells were fixed by the direct addition of 50 uL formaldehyde in Hank's Balanced Salt Solution (HBSS) to a final concentration of 3.7%. After incubation in the fixation medium for 30 min at room temperature (293-298 K), cells were rinsed twice with HBSS and treated with cell permeabilization buffer (16 uL of 0.5% Triton X-100) for 10 min at room temperature (293-298 K) before labeling. For mitochondrial membrane potential and mitochondrial measurements, pre-fixed cells were incubated with 50 uL of MitoTracker Red CMXRos (Invitrogen) at a concentration of 250 nM for 30 min before fixation. In the remaining cases, post-fixed cells were labeled by incubation with a multiplexed mixture of primary antibodies in HBSS for 60 min at room temperature (293-298 K) to detect immunoreactivity of c-Jun (1:500), phospho-histone H3 (1:100), phospho-histone H2A.x (1:200), p53 (1:400), alpha-tubulin (1:200) and Hoechst 33342 (2 ug/mL). Cells were labeled for multiplexed imaging on two separate plates: a) Hoechst 33342, MitoTracker Red, phospho-histone H3, and alpha-tubulin, and b) Hoechst 33342, phospho-histone H2A.x, and c-Jun. A final rinse with HBSS (50 uL) was performed before analysis. The primary and secondary antibodies for the proteins were phospho-histone H3 (rabbit anti-phospho-histone H3 and FITC-donkey anti-rabbit IgG), phospho-histone H2A.x (mouse anti-phospho-histone H2A.x and FITC-donkey anti-mouse IgG), c-Jun (rabbit anti-phospho-c-Jun and Cy3-donkey anti-rabbit IgG), p53 (sheep anti-p53 and Cy5-donkey anti-sheep IgG), alpha-tubulin (mouse anti-alpha-tubulin and Cy5-donkey anti-mouse IgG). These antibodies are available as the CellCiphr HepG2 assay kit (Millipore).Digital images of each well were captured using a Cellomics ArrayScan VTI (Thermo Scientific Cellomics) (0.8 NA objective, 0.63x optical coupler, and XF-93 filter set) at 20x magnification. The images were acquired using the autofocus feature of the ArrayScan instrument, which entails the following steps. First, the camera focuses on channel 1 (Hoechst 33342), where nuclei are identified. Second, a Z offset of 1 um is used for capturing mitochondria (MitoTracker Red). […]
Consider `CN(C)CCCN(C)CCCN(C)C`, for which the call was inactive.

`CC(C)c1cccc(C(C)C)c1NC(=O)NS(=O)(=O)c1cc(C(C)(C)O)co1`: the result was inactive.

Turning to `CCCCCCCCCCCCCCOS(=O)(=O)O`, the concentration at half-maximal activity (AC50) (commonly the midpoint of the concentration-response curve, whichever way the signal moves) is 100 µM (active).

Consider `NC(=Nc1ccccc1)Nc1ccccc1`, for which the result was inactive.

Consider `CCCCC(CC)COC(=O)CCCCCCCC(=O)OCC(CC)CCCC` (stereo not given), for which the outcome was inactive.

For the compound `S=c1[nH]c2ccccc2s1`, the compound was classed as inactive.

As for `COc1ccc(OC(F)(F)F)cc1CN[C@H]1CCCN[C@H]1c1ccccc1`, the AC50 is 24.9 µM (active).

For the compound `O=C(O)CC(O)(CC(=O)O)C(=O)O`, the compound was called inactive.

Regarding `CN(C)C(=O)NC1(c2ccccc2)CCN(CCC[C@]2(c3ccc(Cl)c(Cl)c3)CCCN(C(=O)c3ccccc3)C2)CC1`, the AC50 is 14.8 µM (active).

On to `Cc1cc(SC2=C(O)C[C@@](CCc3ccc(N)cc3)(C(C)C)OC2=O)c(C(C)(C)C)cc1CO`, for which the outcome was inactive.

With `C=CCCCCCCCCCCCC`, the AC50 was 99.4 µM (active).

As for `COc1ccc(C(=O)Nc2nc3ccccc3c(NCc3ccccc3)c2C#N)cc1`, the AC50 is 160 µM (active).

Turning to `NCCOCCOCCN`, the AC50 is 83.7 µM (active).

As for `CC(C)(C)c1ccccc1`, the compound was classed as inactive.

For the compound `CCc1cc(C2=C(C(=O)O)N(c3ccccc3C(F)(F)F)S(=O)(=O)c3ccccc32)cc2c1OCO2`, the compound was called inactive.

Turning to `CCCCCCCC(=O)OC`, the result was inactive.

`CS(=O)(=O)c1ccc([C@@H](C[C@H]2CCC(=O)C2)C(=O)Nc2cnccn2)cc1Cl`: the result was inactive.

For `CCCCCCCCCC[N+](C)(C)[O-]`, the call was inactive.

For the compound `C=CCc1ccc(OC)c(OC)c1`, the result was inactive.

As for `O=C(O)c1[nH]n(-c2ccc(S(=O)(=O)O)cc2)c(=O)c1N=Nc1ccc(S(=O)(=O)O)cc1`, the call was inactive.

Take `Nc1nc(Cl)nc2c1ncn2[C@H]1C[C@H](O)[C@@H](CO)O1`: the AC50 was 0.208 µM (active).

Regarding `Cc1cc(Cc2ccc(N)c(C)c2)ccc1N`, the call was inactive.

Turning to `CC1=C(C)S(=O)(=O)CCS1(=O)=O`, the call was inactive.

Turning to `COC(=O)CCC(=O)OC`, the call was inactive.

In the case of `O=C1c2c(O)cccc2Cc2cccc(O)c21`, the outcome was inactive.

In the case of `Cc1c(C)c2c(c(C)c1O)CCC(C)(COc1ccc(CC3SC(=O)NC3=O)cc1)O2` (stereo not given), the call was inactive.

For `CC1(C)C(=O)NC(=O)N1CO`, the compound was called inactive.

For `CN(C)C(=O)NC1(c2ccccc2)CCN(CC[C@@]2(c3ccc(F)c(F)c3)CN(C(=O)c3ccccc3)CCO2)CC1`, the outcome was inactive.

With `CCCCc1nc2cccnc2n1Cc1ccc(-c2ccccc2-c2nnn[nH]2)cc1`, the concentration at half-maximal activity (AC50) is 31.1 µM (active).

For `Cc1ccc(C(C)(C)C)c(O)c1`, the AC50 was 110 µM (active).

`CCCC[C@H]1CN(CC2CCOCC2)C(=O)OC12CCN(C1(C)CCN(C(=O)c3c(C)ncnc3C)CC1)CC2`: the compound was called inactive.

For `COC(=O)CCCC(=O)OC`, the result was inactive.

With `Oc1ccc(O)cc1`, the AC50 is 19 µM (active).

Consider `OCC(CO)n1cnc(-c2ccc(F)cc2)c1-c1ccnc(Oc2ccccc2)n1`, for which the result was inactive.

For the compound `CCCCC(CC)COP(=O)(OCC(CC)CCCC)OCC(CC)CCCC` (stereo not given), the concentration at half-maximal activity (AC50) was 71.1 µM (active).

Consider `CCc1nc(N)nc(N)c1-c1ccc(Cl)cc1`, for which the compound was called inactive.

Turning to `CN(C)CCCN1c2ccccc2Sc2ccc(Cl)cc21`, the AC50 was 28.5 µM (active).

`O=C1OC(c2ccc(O)cc2)(c2ccc(O)cc2)c2ccccc21`: the AC50 was 51.8 µM (active).

For `O=[Si]=O`, the compound was called inactive.

Turning to `CCCCC(CC)CO` (stereo not given), the outcome was inactive.
